According to PubChem BioAssay (NCI):
The panel holds about 79,000 compounds, 15% with a hit somewhere; the sample as a whole holds those more often. The source made the active and inactive calls. No stated cut-off is given here; in the data, active means growth inhibition above about 70%; inactive means the rest.

Experiments:
[1] = NCI Yeast Anticancer Drug Screen. Data for the rad52 strain (AID 147);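 further: 0% = growth of vehicle-treated control cultures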; conditions: S. cerevisiae rad52 mutant growth inhibition, hits give high values
How it was run: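 The repair-mutant yeast strain was incubated with compounds, then growth was read and inhibition derived relative to vehicle.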

[2] = NCI Yeast Anticancer Drug Screen. Data for the wt1 strain (AID 149);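 further: 0% = growth of vehicle-treated wt1 cultures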; conditions: S. cerevisiae wt1 strain (SPY 50644) growth inhibition, hits give high values
How it was run: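 wt1 strain grown with compound or vehicle; inhibition taken from the growth difference.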

[3] = NCI Yeast Anticancer Drug Screen. Data for the rad50EPP+ strain (AID 151);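 further: 0% = growth of vehicle-treated control cultures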; conditions: S. cerevisiae rad50 mutant strain, hits give high values
How it was run: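 Vehicle-normalised growth inhibition; rad50EPP+ yeast strain, altered in DNA damage repair, compound-treated.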

[4] = NCI Yeast Anticancer Drug Screen. Data for the mgt1 strain (AID 153); conditions: S. cerevisiae mgt1 mutant growth inhibition, hits give high values
How it was run: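 Vehicle-normalized growth inhibition is determined in mgt1 yeast, a strain selected for a defined alteration in DNA repair or cell cycle control.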

[5] = NCI Yeast Anticancer Drug Screen. Data for the rad50 strain (AID 155);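 further: 0% = growth of vehicle-only cultures of the same strain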; conditions: S. cerevisiae rad50 strain growth inhibition, hits give high values
How it was run: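 DNA repair mutant yeast, compound exposure, growth read-out; inhibition is taken relative to vehicle.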

[6] = NCI Yeast Anticancer Drug Screen. Data for the mec2-1 strain (AID 157); conditions: S. cerevisiae mec2-1 strain, hits give high values
How it was run: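 Mutant yeast (mec2-1) grown with compound; growth inhibition relative to vehicle control reported.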

[7] = NCI Yeast Anticancer Drug Screen. Data for the rad14 strain (AID 159);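 further: 0% = growth of vehicle-treated control cultures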; conditions: S. cerevisiae rad14 strain growth inhibition, hits give high values
How it was run: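 DNA repair-defective yeast, compound-exposed; % growth inhibition derived by comparison with vehicle-treated controls.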

[8] = NCI Yeast Anticancer Drug Screen. Data for the sgs1 mgt1 strain (AID 161);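 further: 0% = growth of cultures given vehicle only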; conditions: S. cerevisiae sgs1 mgt1 strain, hits give high values
How it was run: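 Yeast cells carrying a defined DNA-repair defect were exposed to test compounds. Growth inhibition was measured relative to vehicle-treated controls.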

[9] = NCI Yeast Anticancer Drug Screen. Data for the CLN2oe strain (AID 163);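 further: 0% = growth of vehicle-only control cultures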; conditions: S. cerevisiae CLN2oe strain, hits give high values
How it was run: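 Compounds are applied to yeast harbouring a defined cell-cycle control change; reduced growth compared with vehicle-treated controls gives the value.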

[10] = NCI Yeast Anticancer Drug Screen. Data for the cln2 rad14 strain (AID 165);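 further: 0% = growth equal to vehicle treated cultures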; conditions: S. cerevisiae cln2 rad14 strain, hits give high values
How it was run: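 Readout is yeast growth inhibition versus vehicle-treated controls, using a strain with cln2 and rad14 alterations exposed to compound.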

[11] = NCI Yeast Anticancer Drug Screen. Data for the bub3 strain (AID 167); conditions: S. cerevisiae bub3 mutant strain, hits give high values
How it was run: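 In this screen, a yeast mutant lacking normal mitotic checkpoint function is challenged with compound. Relative growth versus vehicle gives the inhibition value.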

[12] = NCI Yeast Anticancer Drug Screen. Data for the wt2 strain (AID 169);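 further: 0% = growth of vehicle-treated yeast cultures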; conditions: S. cerevisiae wt2 strain growth inhibition, hits give high values
How it was run: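 Against vehicle-treated controls, the growth of yeast exposed to each compound was compared, and the inhibition was recorded.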

[13] = NCI Yeast Anticancer Drug Screen. Data for the mlh1 strain (AID 171);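 further: 0% = growth of vehicle-treated control cultures of the same strain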; conditions: S. cerevisiae mlh1 strain growth inhibition, hits give high values
How it was run: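 Measured: yeast growth. Reference: vehicle-treated controls. Organism: strain with a defined alteration affecting DNA damage repair or cell cycle control, treated with compound.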

[14] = NCI Yeast Anticancer Drug Screen. Data for the sgs1 strain (AID 173);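 further: 0% = growth of vehicle-only control cultures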; conditions: S. cerevisiae sgs1 mutant, hits give high values
How it was run: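 Each compound was added to cultures of the altered yeast strain. Growth was recorded, and inhibition was derived by comparison with vehicle controls.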

[15] = NCI Yeast Anticancer Drug Screen. Data for the mlh1 rad18 strain (AID 175); conditions: S. cerevisiae mlh1 rad18 strain growth inhibition, hits give high values
How it was run: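 Genetically defined yeast (DNA repair-deficient) exposed to compounds; growth inhibition determined relative to vehicle.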

[16] = NCI Yeast Anticancer Drug Screen. Data for the rad18 strain (AID 177); conditions: S. cerevisiae rad18 mutant growth inhibition, hits give high values
How it was run: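 Vehicle-treated cultures served as the baseline for scoring compound-induced growth inhibition in DNA-repair-mutant yeast.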

[17] = at 5.0 µM (retest, dose inferred, filed as 0.5)
[18] = at 50.0 µM (retest, dose inferred, filed as 5.0)

Measured: growth inhibition

CCNC(=O)OCC1C2=C(C(=O)C(C)=C(N)C2=O)N2CC3C(N3C)C12OC (stereo not drawn)
inactive: [1]; at 1.2 µM 4% | [1]; at 3.7 µM 25% | [1]; at 11.0 µM 25% | [1]; at 33.0 µM 63% | [2]; at 1.2 µM -19% | [2]; at 3.7 µM -16% | [2]; at 11.0 µM -4% | [2]; at 33.0 µM 23% | [2]; at 100.0 µM 67% | [3]; at 1.2 µM 6% | [3]; at 3.7 µM -12% | [3]; at 11.0 µM -6% | [3]; at 33.0 µM 13% | [3]; at 100.0 µM 41% | [4]; at 1.2 µM 2% | [4]; at 3.7 µM 2% | [4]; at 11.0 µM 21% | [4]; at 33.0 µM 37% | [5]; at 1.2 µM 14% | [5]; at 3.7 µM 15% | [5]; [17] 34% | [5]; at 11.0 µM 19% | [5]; at 33.0 µM 57% | [5]; at 50.0 µM 58% | [6]; at 1.2 µM 9% | [6]; at 3.7 µM 13% | [6]; [17] 23% | [6]; at 11.0 µM 18% | [6]; at 33.0 µM 58% | [6]; at 50.0 µM 63.6% | [7]; at 1.2 µM -9% | [7]; at 3.7 µM -5% | [7]; at 11.0 µM 8% | [7]; at 33.0 µM 45% | [8]; [17] 23% | [8]; [18] 68% | [8]; at 50.0 µM 47.6% | [9]; at 1.2 µM 4% | [9]; at 3.7 µM 4% | [9]; at 11.0 µM 19% | [9]; at 33.0 µM 41% | [10]; [17] 14% | [10]; [18] 50% | [10]; at 50.0 µM 44.7% | [11]; at 1.2 µM 13% | [11]; at 3.7 µM 9% | [11]; [17] 21% | [11]; at 11.0 µM 10% | [11]; at 33.0 µM 36% | [11]; [18] 50% | [11]; at 50.0 µM 21.8% | [12]; at 1.2 µM -37% | [12]; at 3.7 µM -32% | [12]; at 11.0 µM -28% | [12]; at 33.0 µM 6% | [12]; at 100.0 µM 34% | [13]; at 1.2 µM 15% | [13]; at 3.7 µM 18% | [13]; at 11.0 µM 32% | [13]; at 33.0 µM 56% | [14]; at 1.2 µM 4% | [14]; at 3.7 µM 16% | [14]; at 11.0 µM 29% | [14]; at 33.0 µM 59% | [16]; at 1.2 µM 13% | [16]; at 3.7 µM 40%
active: [1]; at 100.0 µM 81% | [4]; at 100.0 µM 74% | [5]; [18] 70% | [5]; at 100.0 µM 78% | [6]; [18] 71% | [6]; at 100.0 µM 87% | [7]; at 100.0 µM 78% | [9]; at 100.0 µM 80% | [11]; at 100.0 µM 71% | [13]; at 100.0 µM 84% | [14]; at 100.0 µM 81% | [15]; [17] 73% | [15]; [18] 92% | [15]; at 50.0 µM 70.8% | [16]; at 11.0 µM 72% | [16]; at 33.0 µM 89% | [16]; at 100.0 µM 91%
